These results are taken from the supplement of paper PMC8728848.

Many of the other results were omitted from the sample, so the strongest signals are more common in it than they were.

What all share (experiment): glycan array binding signal (z-score within array); higher = stronger binding
What all share (conditions): glycan notation: IUPAC condensed, linker removed

One experiment addresses Fuc(a1-2)[Gal(a1-3)]Gal. The gist of the method: (§1)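 Negative Z-scores can be read as non-binding. The Z-score is calculated within each array and then averaged across arrays of one protein sequence at different concentrations or buffers and across linkers. Arrays, 3228 in all, were curated from the Consortium for Functional Glycomics database and kept only where the protein sequence was available.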

Experiment [1] concerns the target Fuc(a1-2)[Gal(a1-3)]Gal(b1-4)Glc. A digest of the protocol:
as §1

Experiment [2] concerns the target Fuc(a1-2)[Gal(a1-4)]Gal(b1-4)GlcNAc. The gist of the method: as §1
Experiment [3] deals with Fuc(a1-2)[GalNAc(a1-4)]Gal(b1-4)GlcNAc. A digest of the protocol: as §1
The next experiment concerns the target Fuc(a1-4)GlcNAc. The gist of the method: as §1
The target in a further experiment is Gal(a1-3)Gal. The gist of the method:
as §1

The target of experiment [4] is Gal(b1-3)GlcNAc(b1-3)Gal(b1-3)GlcNAc. The gist of the method: as §1
The target of a further experiment is Gal3S(b1-4)GlcNAc6S. The gist of the method:
as §1

Another experiment deals with GalNAc(a1-3)Gal. A digest of the protocol:
as §1

In the next experiment the target is GlcA(b1-3)GlcNAc. A digest of the protocol:
as §1

Experiment [5] addresses GlcNAc(a1-3)Gal(b1-4)GlcNAc. The gist of the method: as §1
In experiment [6] the target is GlcNAc(a1-6)Gal(b1-4)GlcNAc. A digest of the protocol: as §1
In a further experiment the target is GlcNAc(b1-3)Gal(b1-4)Glc. A digest of the protocol: as §1
A further experiment has as its target Neu5Ac(a2-6)GalNAc. The gist of the method:
as §1

Experiment [7] deals with Neu5Ac(a2-8)Neu5Ac(a2-3)[GalNAc(b1-4)]Gal(b1-4)Glc. The gist of the method:
as §1

For a further experiment, the target named is Neu5Gc(a2-3)Gal(b1-4)Glc. The gist of the method:
as §1

The target of experiment [8] is Neu5Gc(a2-3)Gal(b1-4)GlcNAc. A digest of the protocol: as §1
A further experiment deals with Neu5Gc(a2-6)GalNAc. The gist of the method: as §1

B1: SLR2P2A3 (Tachypleus tridentatus), TAL2_TACTR (protein)
chain: MEKGTPPTHDSDNWMGRAKKIGNGGWNQFQFLFFDPNGYLYAVSKDKLYKASPPQSDTDNWIARATEIGSGGWSGSKFLFFHPNGYLYAVHGQRLYKALPPVSNQD
On to B1, for which the “glycan array binding signal (z-score)” value with Fuc(a1-2)[Gal(a1-3)]Gal is -0.054; in [1], -0.191; in experiment [2], -0.148; in experiment [3] it was 7.28; in the experiment with Fuc(a1-4)GlcNAc, -0.416; with Gal(a1-3)Gal, -0.317. Moreover, the “glycan array binding signal (z-score)” value was -0.344 in experiment [4]; -0.09 with Gal3S(b1-4)GlcNAc6S; 6.13 with GalNAc(a1-3)Gal; 0.168 in the experiment with GlcA(b1-3)GlcNAc; 5.44 in experiment [5]; 6.84 in experiment [6]. Moreover, the “glycan array binding signal (z-score)” value with GlcNAc(b1-3)Gal(b1-4)Glc is 5.09; in the experiment with Neu5Ac(a2-6)GalNAc, -0.16; in experiment [7], -0.279; with Neu5Gc(a2-3)Gal(b1-4)Glc it was -0.253; in experiment [8], -0.059; with Neu5Gc(a2-6)GalNAc it was -0.125.
